Assay results: publication PMC4336329 (PLoS ONE, 2015)
About 14,000 (4.5%) of roughly 310,000 compounds showed an effect of 50% or more. Effects have a minus sign here. The sample holds strong results, similar compounds and a random draw of the others, so the mix is not that of the screen.

Target: human ether-à-go-go-related gene (hERG) potassium channel (human, UniProt Q12809)
Assay: primary screen, population patch clamp on CHO cells stably expressing hERG; higher = less effect of the substance
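Further: peak tail current of the secondary pulse compared with the same well before compound.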

human ether-à-go-go-related gene (hERG) potassium channel, sequence (Q12809 whole entry, looked up): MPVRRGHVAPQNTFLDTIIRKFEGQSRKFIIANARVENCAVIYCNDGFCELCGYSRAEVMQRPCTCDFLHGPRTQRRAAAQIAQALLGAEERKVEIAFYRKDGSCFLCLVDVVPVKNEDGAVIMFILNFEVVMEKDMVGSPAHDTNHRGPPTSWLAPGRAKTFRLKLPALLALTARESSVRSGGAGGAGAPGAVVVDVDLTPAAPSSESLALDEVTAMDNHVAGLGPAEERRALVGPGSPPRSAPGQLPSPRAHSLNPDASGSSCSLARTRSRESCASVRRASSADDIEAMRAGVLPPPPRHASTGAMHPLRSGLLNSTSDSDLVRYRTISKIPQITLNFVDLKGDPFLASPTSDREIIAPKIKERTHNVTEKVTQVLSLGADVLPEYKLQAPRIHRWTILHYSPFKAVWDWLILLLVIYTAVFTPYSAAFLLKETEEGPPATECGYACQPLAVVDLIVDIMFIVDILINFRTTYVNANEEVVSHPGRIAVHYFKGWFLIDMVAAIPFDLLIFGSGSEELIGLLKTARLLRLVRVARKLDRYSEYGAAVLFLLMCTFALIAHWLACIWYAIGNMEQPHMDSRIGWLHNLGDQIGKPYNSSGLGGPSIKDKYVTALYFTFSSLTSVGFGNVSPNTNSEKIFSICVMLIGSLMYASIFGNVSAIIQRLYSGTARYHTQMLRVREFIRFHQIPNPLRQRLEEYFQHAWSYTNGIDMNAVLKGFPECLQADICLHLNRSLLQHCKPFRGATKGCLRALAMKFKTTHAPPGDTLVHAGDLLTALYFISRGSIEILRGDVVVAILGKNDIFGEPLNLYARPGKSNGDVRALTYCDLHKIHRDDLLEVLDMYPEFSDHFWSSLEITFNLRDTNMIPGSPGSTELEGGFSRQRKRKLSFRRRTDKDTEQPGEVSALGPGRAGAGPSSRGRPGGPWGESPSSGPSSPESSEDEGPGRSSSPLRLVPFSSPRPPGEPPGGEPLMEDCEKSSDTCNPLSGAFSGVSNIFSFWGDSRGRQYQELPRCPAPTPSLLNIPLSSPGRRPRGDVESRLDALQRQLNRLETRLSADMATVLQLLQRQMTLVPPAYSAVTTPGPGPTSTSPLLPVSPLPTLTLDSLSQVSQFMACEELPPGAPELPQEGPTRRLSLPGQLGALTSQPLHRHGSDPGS

| Compound | hERG current change (%, negative = inhibition) at 10uM |
| --- | --- |
| COc1cc(OC)nc(NC(=S)NC(=O)c2ccccc2)n1 | 23.1% |
| O=C(NCC1CCCO1)C(c1cccs1)N(Cc1cccs1)C(=O)c1ccc(-c2ccccc2)[nH]1 (centres unmarked) | 7.78% |
| O=C(CN1C(=O)c2cccc3cccc1c23)N1CCN(c2ccc(F)cc2)CC1 | 9.69% |
| CC1Cc2ccccc2N1S(=O)(=O)c1cccc(C(=O)Nc2cccnc2)c1 (centres unmarked) | -60.2% |
| Cc1ccc(-c2ccc(=O)n(CC(=O)NCc3ccco3)n2)cc1 | -10% |
| O=C(COC(=O)c1ccccc1N1C(=O)C2C3CCC(C3)C2C1=O)c1ccccc1 (centres unmarked) | 1.28% |
| CC(C)CCNC(=O)C(c1ccco1)N(Cc1ccc(F)cc1)C(=O)c1snc(C(N)=O)c1N (centres unmarked) | -22.4% |
| CNC(=O)c1ccccc1Nc1ccc(SC(F)F)cc1 | -1.62% |
| CN(CC(=O)Nc1cccc(F)c1)C(=O)Cc1n[nH]c(=O)c2ccccc12 | 5.31% |
| CCOC(=O)C1(Cc2ccccc2)CCN(Cc2cnn(C(C)C)c2)CC1 | -28.7% |
| O=C(CSc1ccc2nnc(-c3ccccn3)n2n1)N1CCOCC1 | -24.5% |
| Cc1nn(-c2cc(N3CCCCCC3)ccc2[N+](=O)[O-])c(=O)c2ccccc12 | 6.02% |
| COc1cc(CC2(CCc3ccncc3)C(=O)N(C)C(=O)N(C)C2=O)cc(OC)c1OC | -8.33% |
| COc1ccccc1NC(=O)c1ccc(NS(=O)(=O)c2ccc(F)c(F)c2F)cc1 | -6.5% |
| CCOC(=O)Cn1ncc2c(=O)oc3ccccc3c21 | -0.743% |
| COc1cc2c(cc1NC(=O)CN1CCN(S(=O)(=O)c3ccccc3F)CC1)oc1ccccc12 | 10.1% |
| COc1ccc(-n2cc(CN3CCC(OC)CC3)c(-c3cccc(F)c3)n2)cc1 | -13.5% |
| CN(C)c1cc(NC(=O)CNC(C)(C)C)c2ccccc2n1.O=C(O)C(=O)O | -24.4% |
| OC(C#CCCN1CCCCC1)(c1ccccc1)C1CCCCC1 (centres unmarked) | -46.3% |
| O=C(CN1CCN(Cc2ccccc2Cl)CC1)N/N=C/C=C/c1ccco1 | -68.5% |
| Cn1c(=O)c2c(ncn2CC(COCc2ccc(Cl)cc2)OCc2ccc(Cl)cc2)n(C)c1=O (centres unmarked) | -51.1% |
| CN1C(=O)N(C)C(=O)C(CCc2ccncc2)(CCc2ccncc2)C1=O | -51.2% |

| Compound | hERG current change (%, negative = inhibition) at 10uM |
| --- | --- |
| COCCNC(=O)/C(C#N)=C/c1ccc(N2CCOCC2)o1 | 9.87% |
| O=c1oc2ccccc2cc1-c1cn2cccnc2n1 | 1.91% |
| O=C(Nc1cccc(F)c1)C1CCN(C(=O)c2ccco2)CC1 | -26.4% |
| COc1ccc(/C=N/NC(=O)c2ccc3nc[nH]c3c2)cc1OC | 20.7% |
| COc1ccc(CC2(CO)CCN(CC3=Cc4cc(Cl)ccc4OC3)CC2)cc1 | -58.3% |
| COc1ccc(/C=N/NC(=O)CSc2ccccn2)cc1OC | 2.42% |
| CC(=O)Nc1ccccc1NC(=O)C/C(C)=N/NC(=O)C(=O)N1CCCCC1 | -13.3% |
| COc1ccc(CCNC(=O)c2sc3cc(C)ccc3c2Cl)cc1 | 3.77% |
| N#CCCN1CCN(S(=O)(=O)c2ccc(S(=O)(=O)NC3CCCC3)cc2)CC1 | -9.4% |
| Cc1nn(Cc2ccc(Cl)cc2Cl)c(C)c1NC(=O)CCl | -60.9% |
| CCn1cc(CN2CCC(n3nccc3NC(=O)c3ccc(OC)cc3)CC2)cn1 | -4.16% |
| C(#Cc1ccccc1)CN1CCN(c2ccccn2)CC1.Cl | -8.88% |
| C=CCCCCc1nc2ccccc2c(=O)n1N | 6.28% |
| CCN1CCCC1CNCC(=O)Nc1ccc(OC(F)(F)F)cc1.O=C(O)C(=O)O (centres unmarked) | -70.7% |
| CCCCNC(=O)CSc1nc2ccc(N3CCOCC3)cc2c(=O)n1CCc1ccccc1 | -19.3% |
| Cc1ccsc1C(=O)C1CCCN(Cc2cnc(N)nc2)C1 (centres unmarked) | -4.85% |
| COc1cccc(CN2CCN(S(=O)(=O)c3ccc(Br)cc3)CC2)c1 | -29.4% |
| Cc1c(Br)c([N+](=O)[O-])nn1CC(=O)NCc1ccccc1 | -2.99% |
| COc1cc(C(C)=O)ccc1OCCN1CCC(Cc2ccccc2)CC1.O=C(O)C(=O)O | -91% |
| Nc1c(C(=O)CSc2nnc(Nc3ccc(F)cc3)s2)c(=O)[nH]c(=O)n1C1CC1 | 0.202% |
| CCOC(=O)C1(CCOc2ccccc2)CCN(Cc2ccc(C)s2)CC1 | -89.8% |
| Cc1ccc(S(=O)(=O)Cc2ccc(C(=O)NCCCN3CCN(C)CC3)o2)cc1 | 15.6% |
